Consider 45 compounds from the supplement of paper PMC9334596.

Structures are written as SMILES. Where “and” joins values, the source holds several entries; their conditions need not be identical. Equal entries are not always repeated. Over roughly 5,300 compounds, “PER2::LUC luminescence relative to vehicle control” has its median near 0.96; the highest 2% begin near 1.3. Shown is part of a subset that was picked to be rich in the highest values.

This experiment concerns mPer2Luc MEF. As to the kind of experiment: PER2::LUC luminescence relative to vehicle control (fold of vehicle); higher = higher PER2::LUC reporter signal. Conditions: 10 µM. A digest of the protocol: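 Each value gives PER2::LUC luminescence as fold of vehicle control, measured with the ONE-Glo luciferase assay system in mouse embryonic fibroblasts carrying the mPer2Luc reporter. Cells grown in DMEM with 10% FBS at 37 °C and 5% CO2 were seeded at ~3000 per well in 384-well plates. Library compounds were added at 10 μM 48 h later, and readings were taken 24 h and 30 h after treatment.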

Consider `c1ccc(Cc2nc3ccccc3[nH]2)cc1`, for which the “PER2::LUC luminescence” value by setting is: (time after treatment 24 h) 1.17; (time after treatment 30 h) 0.971.
The corresponding values for `Cn1ccc2cc(NC(=O)Nc3cccnc3)ccc21` are 1.15 and 0.855.
For `CC(=O)CCCCn1cnc2c1c(=O)n(C)c(=O)n2C`, in that order: 0.931 and 0.944.
Consider `CC(=O)CC(=O)Nc1ccc(Cl)c(C(F)(F)F)c1`, for which the “PER2::LUC luminescence” value runs as follows: (time after treatment 24 h) 1.35; (time after treatment 30 h) 1.37.
The corresponding values for `NC1(C(=O)O)CCc2cc(P(=O)(O)O)ccc21` (racemic) are 1.03 and 1.01.
With `CC(C)CCC[C@@H](C)[C@H]1CC[C@H]2[C@@H]3CC=C4CC(=O)CC[C@]4(C)[C@H]3CC[C@]12C`, the “PER2::LUC luminescence” value (time after treatment 24 h) was determined as 1.42 and the “PER2::LUC luminescence” value (time after treatment 30 h) was determined as 1.09.
Regarding `CCCCCCCCCCCCCCCC(=O)OC/C=C(C)/C=C/C=C(C)/C=C/C1=C(C)CCCC1(C)C`, the “PER2::LUC luminescence” value is, setting by setting: (time after treatment 24 h) 0.929 and 0.69; (time after treatment 30 h) 0.976 and 0.869.
With `O=c1c(O)c(-c2ccc(O)c(O)c2)oc2cc(O)cc(O)c12`, the “PER2::LUC luminescence” value by setting is: (time after treatment 24 h) 0.939 and 0.842; (time after treatment 30 h) 0.934 and 1.
Take `C[n+]1cc(NC(=O)c2cccc(C(=O)Nc3cc4ccccc4[n+](C)c3)n2)cc2ccccc21`: the “PER2::LUC luminescence” value runs as follows: (time after treatment 24 h) 0.697; (time after treatment 30 h) 0.604.
The corresponding values for `COc1ccc(CNC(=O)c2sc3nc(C)cc(C)c3c2N)cc1` are 0.953 and 0.979.
The corresponding values for `CCOc1cccc(C(=O)c2ccc(O)c(O)c2O)c1` are 1.23 and 1.37.
Regarding `C[C@@H]1O[C@@H](OC[C@H]2O[C@@H](Oc3cc(O)c4c(=O)cc(-c5ccc(O)cc5)oc4c3)[C@H](O)[C@@H](O)[C@@H]2O)[C@H](O)[C@H](O)[C@H]1O`, the “PER2::LUC luminescence” value (time after treatment 24 h) came out at 0.948 and the “PER2::LUC luminescence” value (time after treatment 30 h) amounted to 0.927.
The corresponding values for `CCc1c(C(=O)NNC(=O)[C@H](O)c2cc(F)cc(F)c2)ccc(O)c1C` are 1 and 0.957.
On to `COC(=O)C1=C(C)NC(C)=C(C(=O)OCCN(C)Cc2ccccc2)C1c1cccc([N+](=O)[O-])c1` (stereo not given), for which the “PER2::LUC luminescence” value (time after treatment 24 h) was determined as 1.07 and the “PER2::LUC luminescence” value (time after treatment 30 h) came to 0.867.
The corresponding values for `O=c1c(O)c(-c2cc(O)c(O)c(O)c2)oc2cc(O)cc(O)c12` are 1.22 and 1.34.
For `CCOc1ccc(C(=O)c2ccc(OC)c(O)c2O)cc1`, in that order: 0.983 and 0.916.
For `CCOc1ccc(C(=O)c2ccc(O)c(O)c2O)cc1`, in that order: 0.963 and 1.08.
Turning to `Nc1ccc(C(=O)O)cc1`, the “PER2::LUC luminescence” value reads like this: (time after treatment 24 h) 0.924 and 0.9; (time after treatment 30 h) 0.926 and 0.943.
For `CC(=O)Nc1ccccc1`, the “PER2::LUC luminescence” value came out at 0.881 (time after treatment 24 h) and 1.21 (time after treatment 30 h).
The corresponding values for `C[C@H](CCC(=O)NCC(=O)NCCS(=O)(=O)O)[C@H]1CC[C@H]2[C@@H]3[C@H](O)C[C@@H]4C[C@H](O)CC[C@]4(C)[C@H]3C[C@H](O)[C@]12C` are 0.886 and 0.904.
Consider `CC1=C(/C=C/C(C)=C/C=C/C(C)=C\C(=O)O)C(C)(C)CCC1`, for which the “PER2::LUC luminescence” value is 1.75 and 1.62 and 1.8 (time after treatment 24 h); 1.89 and 1.79 and 1.52 (time after treatment 30 h).
For `CC1=C(/C=C/C(C)=C/C=C/C(C)=C/C(=O)O)C(C)(C)CCC1O` (stereo not given), the “PER2::LUC luminescence” value reads like this: (time after treatment 24 h) 0.928; (time after treatment 30 h) 1.06.
For `C[C@H](CCC(=O)NCCC[N+](C)(C)CCCS(=O)(=O)[O-])[C@H]1CC[C@H]2[C@@H]3[C@H](O)C[C@@H]4C[C@H](O)CC[C@]4(C)[C@H]3C[C@H](O)[C@]12C`, in that order: 1.06 and 0.883.
In the case of `CCCCCCCCCCCCCCCCCC(=O)OC(CC(=O)O)C[N+](C)(C)C` (racemic), the “PER2::LUC luminescence” value (time after treatment 24 h) was found to be 0.909 and the “PER2::LUC luminescence” value (time after treatment 30 h) is 0.786.
Turning to `CC1=C(/C=C/C(C)=C/C=C/C(C)=C/CO)C(C)(C)CCC1`, the “PER2::LUC luminescence” value was 1.35 and 1.26 and 1.07 (time after treatment 24 h); 1.26 and 1.06 and 1.11 (time after treatment 30 h).
For the compound `COc1cc2c(cc1OC)[C@H]1[C@@H](C)c3ccc(OC)c(OC)c3CN1CC2`, the “PER2::LUC luminescence” value is 0.954 (time after treatment 24 h) and 0.973 (time after treatment 30 h).
The corresponding values for `OC1c2ccccc2N=C2CCCN21` (stereo not given) are 0.854 and 0.868.
Regarding `O=C(NC[C@@H]1CN(c2ccc(N3CCOCC3=O)cc2)C(=O)O1)c1ccc(Cl)s1`, the “PER2::LUC luminescence” value (time after treatment 24 h) was 0.948 and the “PER2::LUC luminescence” value (time after treatment 30 h) was 0.975.
The corresponding values for `CCCCCCCC(=O)CCc1ccc(O)c(OC)c1` are 1.04 and 0.901.
Take `COc1ccc2cc1Oc1ccc(cc1)C[C@H]1c3cc(c(OC)cc3CCN1C)Oc1c(OC)c(OC)c(OC)c3c1[C@H](C2)N(C)CC3`: the “PER2::LUC luminescence” value by setting is: (time after treatment 24 h) 0.81; (time after treatment 30 h) 0.85.
In the case of `Nc1ncnc2c1ncn2[C@@H]1O[C@H](COP(=O)(O)O)[C@@H](O)[C@H]1O`, the “PER2::LUC luminescence” value is, setting by setting: (time after treatment 24 h) 1.22 and 1.13; (time after treatment 30 h) 1.14 and 1.05.
As to `O=C(OCc1ccccc1)c1ccccc1`, the “PER2::LUC luminescence” value is 1.05 (time after treatment 24 h) and 1.03 (time after treatment 30 h).
`Nc1ccc(-c2nc3ccc(-c4nc5ccc(N)cc5[nH]4)cc3[nH]2)cc1`: the “PER2::LUC luminescence” value was determined as 0.876 (time after treatment 24 h) and 0.866 (time after treatment 30 h).
On to `CCOc1ccccc1C(N)=O`, for which the “PER2::LUC luminescence” value is, setting by setting: (time after treatment 24 h) 1.03 and 0.951; (time after treatment 30 h) 0.986 and 0.793.
Regarding `COc1ccc2c(c1)OC/C(=C\c1ccc(OC)c(O)c1)C2=O`, the “PER2::LUC luminescence” value is, setting by setting: (time after treatment 24 h) 0.879; (time after treatment 30 h) 0.794.
In the case of `O=C(O)c1ccccc1Nc1ccccc1`, the “PER2::LUC luminescence” value worked out at 1.02 (time after treatment 24 h) and 0.974 (time after treatment 30 h).
For `O[C@H]1CCN2Cc3ccccc3N=C12`, in that order: 0.987 and 0.932.
For the compound `OC[C@H]1O[C@@H](O[C@@H]2OC=C[C@H]3[C@H](O)[C@@H]4O[C@]4(CO)[C@@H]23)[C@H](O)[C@@H](O)[C@@H]1O`, the “PER2::LUC luminescence” value runs as follows: (time after treatment 24 h) 1.04; (time after treatment 30 h) 1.
Take `CCN1CCC[C@H]1CNC(=O)c1c(O)c(Cl)cc(Cl)c1OC`: the “PER2::LUC luminescence” value by setting is: (time after treatment 24 h) 1.14 and 1.02; (time after treatment 30 h) 0.977 and 0.877.
Consider `CC1=C(/C=C/C(C)=C/C=C/C(C)=C/C=C/C=C(C)/C=C/C=C(C)/C=C/C2=C(C)C(=O)CCC2(C)C)C(C)(C)CCC1=O`, for which the “PER2::LUC luminescence” value was found to be 0.908 (time after treatment 24 h) and 0.963 (time after treatment 30 h).
With `c1ccc2c3c([nH]c2c1)[C@H]1[C@@H]2CC[C@@H]([C@@H]4CCCN[C@@H]42)N1CC3`, the “PER2::LUC luminescence” value is, setting by setting: (time after treatment 24 h) 1.23; (time after treatment 30 h) 1.
On to `O=C1NC(=O)/C(=C/c2cccc(C(F)(F)F)c2)S1`, for which the “PER2::LUC luminescence” value turned out to be 1.02 (time after treatment 24 h) and 1.06 (time after treatment 30 h).
`Nc1n[n+]([O-])c2ccccc2[n+]1[O-]`: the “PER2::LUC luminescence” value by setting is: (time after treatment 24 h) 1.36; (time after treatment 30 h) 1.15.
For `O=C1N=c2ccccc2=C1c1c(O)[nH]c2ccccc12`, the “PER2::LUC luminescence” value (time after treatment 24 h) turned out to be 0.942 and the “PER2::LUC luminescence” value (time after treatment 30 h) was 0.677.
Turning to `C=CC(C)(C)c1cc(/C=C\C(=O)c2ccc(O)cc2)c(OC)cc1O`, the “PER2::LUC luminescence” value (time after treatment 24 h) was determined as 0.553 and the “PER2::LUC luminescence” value (time after treatment 30 h) came out at 0.862.
